Source: PubChem BioAssay (National Center for Advancing Translational Sciences (NCATS))
Shown is part of a subset that was picked to be rich in hits.
Lassa entry inh: inhibitors of Lassa virus binding or cell entry | Lassa virus pseudotype entry inhibition, cell reporter | Potency, µM (titrated, usually from 37.9 µM), inactives show at the top dose activity change, negative = inhibition, actives largely listed as inhibitors | 300,000 tested, 1.2% active | AID 540256; calls by dose curve; tested in HEK293 cells; also: potency is read from the fitted curve at half-maximal effect; % is scaled to controls: 0 for no effect and ±100 for the full control effect; nearly all actives have a fitted effect of over 50% in size
Marburg entry inh: blocks Marburg virus binding to or entry into cells | 300,000 tested, 1.8% active | Marburg virus pseudotyped entry inhibition, cell reporter | Potency, µM (series often up to 37.8 µM), inactives show top-dose activity change, negative = inhibition, actives largely listed as inhibitors; calls by dose curve; tested in HEK293 cells; also: potency is read from the fitted curve at half-maximal effect; % is scaled to controls: 0 for no effect and ±100 for the full control effect
Cycloheximide cs: counter-screen hit for Shiga toxin inhibitors, cycloheximide; cell reporter, cycloheximide protein synthesis inhibition counterscreen; max response, %; 300,000 tested, 12% active; AID 2314; in the data active = max response mostly above about 13%, no sharp cut-off; inactive = mostly below about 14%; also: read at 38.3 µM for the half of the compounds with a filed dose; 0% is about no effect
AMA1 RON2 block: disrupts binding of P. falciparum AMA1 to RON2 | AlphaScreen AMA1-biotinylated RON2 peptide binding | Potency, µM (series often up to 58.2 µM), for inactives: at the highest dose activity change, negative = inhibition, usual class: inhibitors | 360,000 tested, 0.2% active | AID 720542; active = well fitted inhibition curve with a large enough effect; inconclusive = small, poorly fitted or top-dose-only effect; inactive = no such curve, though single readings can be large or run the other way;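 also: potency is read from the fitted curve at half-maximal effect; 0% = vehicle wells and -100% = peptide control; nearly all actives have a fitted effect of over 45% in size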
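AMA1 (3D7) with his tag at 25 nM final met compounds first, then biotinylated RON2 peptide at 25 nM; detection used donor plus acceptor beads, 10 µg/mL apiece, read by AlphaScreen after 30 min at room temperature.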
Shiga inhibitor: inhibitors of Shiga toxin in Vero cells; Vero cells, Shiga toxin protein synthesis inhibition reporter; inhibition, % at 38.7 µM; 290,000 tested, 9.2% active; in the data active = inhibition mostly above about 28%, no sharp cut-off; inactive = mostly below about 43%; also: 0% is about no effect
The depositor's hits bear a star; ? = inconclusive; . = not tested or not shown; [ ] = another dose, or the depositor's remark.

SMILES | Lassa entry inh | Marburg entry inh | Cycloheximide cs | AMA1 RON2 block | Shiga inhibitor
COc1ccc(OCC(=O)Nc2ccccc2OC)cc1 | 2% | ? | 10 | 38% | 17
O=[N+]([O-])c1c(NCCCO)cc(Sc2ccc(Cl)cc2)c2nonc12 | ? | 11µM* | -1 | 0% | 9
Cc1ccccc1S(=O)(=O)Nc1nc2ccccc2nc1N1CCc2ccccc2C1 | 9% | -22% | 37* | 10% | 93*
CN1CCCC1CN1CCCC1 (stereo not given) | . | . | . | 0% | .
COc1ccccc1OC(C)C(=O)Nc1ccc2c(c1)OCCO2 (stereo not given) | 0%[46.1 µM] | 11%[46.1 µM] | 19* | -1% | 25
C[C@H](NC(=O)C1CCN(S(=O)(=O)c2ccccc2)CC1)C(=O)NCc1ccncc1 | . | . | . | -6% | .
O=C(Nc1cccc(C(F)(F)F)c1)C1(c2ccccc2)CC1 | -14% | 12% | -2 | 27% | -7
Cn1c(/C=C/c2cccc(Br)c2)nc2ccccc2c1=O | ? | 10µM* | 46* | 0% | 80*
COc1ccc(S(=O)(=O)N(C)CC(=O)NCc2ccco2)cc1OC | -17%[46.1 µM] | 1%[46.1 µM] | -3 | 0% | -8
CC(C)(C)c1nnc(NC(=O)c2cccs2)s1 | . | . | 71* | 0% | 75*
Cc1ccc(CC2C(=O)N(c3ccc(C)cc3)C(=O)C2C)cc1 (stereo not given) | 26%[46.1 µM] | 21%[46.1 µM] | 47* | -10% | 80*
Cc1cccc(OCC(=O)N(Cc2ccc(F)cc2)C2CCS(=O)(=O)C2)c1C (stereo not given) | . | . | -5 | -2% | -2
CN(C)S(=O)(=O)N1CCC(n2cnc3cccnc32)CC1 | 13%[46.1 µM] | . | . | . | .
O=C(CCN1CCN(CCO)CC1)N1c2ccccc2Sc2ccc(C(F)(F)F)cc21 | . | -6% | -2 | -2% | -9
Cc1cc(C)cc(N(C(=O)CNS(=O)(=O)c2ccccc2)C(C(=O)NCc2ccccc2)c2ccc(C)o2)c1 (stereo not given) | 12µM* | ? | 5 | -28% | 6
O=C(c1ccc2oc(CCc3ccccc3)nc2c1)N1CCC(O)CC1 | . | . | 52* | -9% | 75*
COCC1=Cc2cc3c(cc2C(C(C(=O)OC)C(=O)OC)N1C(=O)OC)OCO3 (stereo not given) | . | -18%[14.2 µM] | . | . | .
CCN(CC)CCn1c(NS(=O)(=O)c2ccc(Cl)cc2)nc2ccccc21 | . | . | -3 | -7% | -1
CN(C(=O)CSc1nncc2ccccc12)c1ccccc1 | -23% | -13% | . | 12% | .
N/C(=N\OC(=O)c1ccccc1Br)c1ccc([N+](=O)[O-])cc1 | . | . | 10* | -10% | 19*
Cc1[nH]c(=O)[nH]c(=O)c1S(=O)(=O)N1CCCC1 | 13% | -12% | -1 | -1% | -2
Cc1onc(COc2ccccc2O)c1Br | -5% | ? | 18* | 15% | 53
N#C/C(=C\c1c[nH]c2ccccc12)c1nnc2n1CCCCC2 | 0% | -17% | 3 | -7% | 7
O=C(Nc1ccc(Cl)cn1)c1cc2ccccc2o1 | ? | ? | 66* | 24% | 105*
Fc1ccc(-[n+]2nc(Nc3ccccc3)sc2-c2ccc(OCc3ccccc3)cc2)cc1 | . | . | 0 | 6% | -1
SMILES | Lassa entry inh | Marburg entry inh | Cycloheximide cs | AMA1 RON2 block | Shiga inhibitor
O=C(NCCc1cn2ccccc2n1)C1CCCCC1 | . | . | 1 | 4% | -7
CCOc1ccc(NC(=O)COC(=O)CC2CC3CCC2C3)cc1 (stereo not given) | . | . | . | -7% | .
CN1CCN(C2=C(Cl)C(=O)N(c3ccc(Cl)c(Cl)c3)C2=O)CC1 | 1% | ? | 23* | -21% | 66
COc1ccc(C(=O)/C=C/c2cccs2)c(OC(=O)c2cccc([N+](=O)[O-])c2)c1 | -8% | -1% | 60* | -22% | 132*
CC1CN(C(=O)c2ccc(CNS(=O)(=O)c3cccc(C(F)(F)F)c3)cc2)CC(C)O1 (stereo not given) | -30% | 13µM* | -3 | -11% | 1
Cc1cc(NC(=O)C(C)C)n(-c2nc3ccccc3s2)n1 | . | . | 31* | 3% | 69*
Cc1ccc(-c2nnc(SCc3ccccc3F)o2)cc1 | ? | 16µM* | 44* | 92% | 63*
C#Cc1ccc2c(c1)C(=O)N(C)Cc1c(C(=O)OCCCOC(=O)c3ncn4c3CN(C)C(=O)c3cc(C#C)ccc3-4)ncn1-2 | . | . | -5 | . | -10
CCOC(=O)N1CCN(CC(O)COc2ccccc2[N+](=O)[O-])CC1 (stereo not given) | . | . | 11* | 5% | 18
O=C(CCN1C(=O)c2ccccc2S1(=O)=O)Nc1ccccc1 | . | . | 1 | -3% | -5
CC1CCN(C(=O)CN2C(=O)c3ccccc3S2(=O)=O)CC1 | 7.9µM* | ? | 1 | 8% | 21
Cc1cc(-c2ccc([N+](=O)[O-])cc2)nc2ccccc12 | 5% | -19%[46.1 µM] | 46* | -20% | 62*
COc1ccc(-c2ccc(SCC(=O)Nc3cc(C)on3)nn2)cc1OC | -10%[14.3 µM] | ? | 22* | -4% | 100*
CCOc1cc(/C=N/NC(=O)c2cccs2)cc([N+](=O)[O-])c1O | 10% | -4%[46.1 µM] | 45* | -16% | 49*
